Source: PubChem BioAssay (Tox21)
Results filed as inconclusive are left out. Activity calls are given as the source filed them. Unless noted, calls come from the whole dose curve; as a rule, active = well fitted curve in the direction sought with a large enough effect in the repeat runs; inconclusive = weak or mixed curves; inactive = no such curve, though single readings can be large; an effect the other way counts as inactive or inconclusive.

Legend:
[1] = qHTS assay to identify small molecule agonists of the vitamin D receptor (VDR) signaling pathway - cell viability counter screen (AID 743224); note: series mostly up to about 63 µM; nearly all actives have a fitted effect of over 50% in size
Summary of the method: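 VDR-bla cells were preincubated 4 h at 37C/5% CO2, then exposed to compounds for 16 h. After the 2 h room-temperature bla FRET read, CellTiter-Glo was added to the same wells and luminescence read after 30 min.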

[2] = qHTS assay to identify small molecule agonists of the NFkB signaling pathway (AID 1159509; active = well fitted curve in the direction sought with a large enough effect in the signal ratio in the repeat runs, not every such curve was filed as active; the % refers to the signal ratio; note: series mostly up to about 61 µM)
Summary of the method: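 After overnight attachment, reporter cells received test compounds, DMSO or positive controls and were incubated 5 hr at 37 C. FRET substrate was then added for 1.5 hr at room temperature before dual-emission fluorescence reading.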

[3] = qHTS assay to identify small molecule agonists of the NFkB signaling pathway - cell viability counter screen (AID 1159515; calls by dose curve; note: series mostly up to about 61 µM; nearly all actives have a fitted effect of over 55% in size)
Summary of the method: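 NFkB-bla ME-180 cells, 2,000/well, were plated overnight at 37 C, 5% CO2, then exposed to compounds in DMSO for 5 hr. After the bla FRET read, CellTiter-Glo was added to the same wells; luminescence was read after 30 min at room temperature.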

[4] = qHTS assay to identify small molecule agonists of the endoplasmic reticulum stress response signaling pathway (AID 1159516; active = well fitted activation curve with a large enough effect in the signal ratio in the repeat runs, not every such curve was filed as active; the % refers to the signal ratio)
Summary of the method: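 CellSensor ESRE-bla HeLa cells, carrying a beta-lactamase reporter driven by the ER stress response element, were plated overnight and exposed to compounds for 5 hr at 37 C. Reporter activity was read as FRET substrate fluorescence after 2 hr at room temperature.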

[5] = qHTS assay to identify small molecule agonists of the endoplasmic reticulum stress response signaling pathway - cell viability counter screen (AID 1159517; calls by dose curve; note: series mostly up to about 61 µM; nearly all actives have a fitted effect of over 50% in size)
Summary of the method: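 Counter-screen wells were identical to the reporter wells. Cells were plated at 1,500 per well and dosed for 5 hr, then read for luminescence 30 min after CellTiter-Glo addition.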

[6] = qHTS assay to identify small molecule antagonists of the retinoid-related orphan receptor gamma (ROR-gamma) signaling pathway - cell viability counter screen (AID 1159520); note: nearly all actives have a fitted effect of over 50% in size
Summary of the method: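 Tet-on ROR gamma CHO cells were given compounds for 2 hr, then doxycycline hyclate at 1 uM final, and incubated 16 hr at 37 C. Viability was measured as ATP content by CellTiter-Glo luminescence.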

[7] = target: Nuclear receptor ROR-gamma (Homo sapiens) (UniProt P51449); test: qHTS assay to identify small molecule antagonists of the retinoid-related orphan receptor gamma (ROR-gamma) signaling pathway (AID 1159521;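 note: CHO cells with doxycycline inducible ROR-gamma driving an RORE luciferase reporter; top concentration of the series differs between compounds; nearly all actives have a fitted effect of over 50% in size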)
Summary of the method: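 CHO cells expressing RORγ under a TET-on promoter, luciferase under RORE control. Dox 1 uM final, 16 h; compounds added 2 h prior. Luminescence decrease measured.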

[8] = qHTS assay to identify small molecule agonists of the AP-1 signaling pathway - cell viability counter screen (AID 1159525; calls by dose curve; note: nearly all actives have a fitted effect of over 55% in size)
Summary of the method: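 AP-1-bla ME-180 cells in Opti-MEM with 0.5% dialyzed FBS, compound exposure 5 h at 37 C in 15-point titration. Viability read in the same wells as ATP content by CellTiter-Glo luminescence, normalised to tetra-n-octylammonium bromide and DMSO controls.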

[9] = qHTS assay to identify small molecule agonists of the AP-1 signaling pathway (AID 1159526; calls by dose curve)
[10] = target: Retinoic acid receptor RXR-alpha (Homo sapiens) (UniProt P19793); test: qHTS assay to identify small molecule agonists of the RXR signaling pathway (AID 1159527; calls by dose curve; note: nearly all actives have a fitted effect of over 35% in size)
Chain of Retinoic acid receptor RXR-alpha (Homo sapiens) (P19793 whole entry, looked up): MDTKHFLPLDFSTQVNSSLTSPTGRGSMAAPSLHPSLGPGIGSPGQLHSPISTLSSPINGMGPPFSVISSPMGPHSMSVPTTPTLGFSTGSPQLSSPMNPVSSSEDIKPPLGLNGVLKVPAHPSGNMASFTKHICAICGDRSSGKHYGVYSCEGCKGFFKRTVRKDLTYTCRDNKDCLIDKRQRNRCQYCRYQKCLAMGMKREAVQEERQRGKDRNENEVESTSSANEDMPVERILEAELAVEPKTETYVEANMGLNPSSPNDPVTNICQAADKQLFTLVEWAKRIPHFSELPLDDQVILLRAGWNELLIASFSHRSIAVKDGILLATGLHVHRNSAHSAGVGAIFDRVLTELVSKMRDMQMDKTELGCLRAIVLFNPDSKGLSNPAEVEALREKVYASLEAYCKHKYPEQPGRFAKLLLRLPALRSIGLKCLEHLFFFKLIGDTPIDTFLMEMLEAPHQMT
Summary of the method: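 Beta-lactamase reporter assay, agonist format. Engineered HEK 293T line, charcoal-stripped FBS at 2%, overnight (16 hr) exposure, fluorescence at 460 and 530 nm after 405 nm excitation.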

[11] = qHTS assay to identify small molecule agonists of the RXR signaling pathway - cell viability counter screen (AID 1159529)
Summary of the method: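 Same-well viability check after the LiveBLAzer FRET read: CellTiter-Glo added, luminescence measured after 30 min at room temperature. Reporter HEK 293T cells had been treated with compounds for 16 hr following a 5 hr preincubation.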

[12] = qHTS assay to identify small molecule antagonists of the retinoid acid receptor (RAR) signaling pathway - cell viability counter screen (AID 1159551); note: nearly all actives have a fitted effect of over 35% in size
Summary of the method: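 C3RL4 cells were seeded overnight at 37 C, then treated with compounds plus 1 uM (final) retinol for 6 h at 37 C. Viability was read as ATP by CellTiter-Glo luminescence after 30 min at room temperature.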

[13] = qHTS assay to identify small molecule antagonists of the retinoic acid receptor (RAR) signaling pathway (AID 1159552; note: nearly all actives have a fitted effect of over 50% in size)
Summary of the method: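 Readout: luciferase luminescence, 30 min post-reagent at RT. Setup: C3RL4 RARE reporter cells, compounds plus retinol 1 uM final, 6 hr incubation at 37 C and 5% CO2.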

[14] = qHTS assay to identify small molecule agonists of the retinoic acid receptor (RAR) signaling pathway (AID 1159553)
Summary of the method: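 C3RL4 cells carrying a RARE luciferase reporter were plated overnight at 37 C, then exposed to compounds in DMSO for 6 hr at 37 C and 5% CO2. Luminescence was read 30 min after luciferase reagent addition at room temperature.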

[15] = qHTS assay to identify small molecule antagonists of the vitamin D receptor (VDR) signaling pathway - cell viability counter screen (AID 743225); note: nearly all actives have a fitted effect of over 50% in size
Summary of the method: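 Luminescent cell viability (CellTiter-Glo) in VDR-bla HEK 293T cells after 16 h compound exposure at 37C in the presence of 3 nM final 1-alpha,25-dihydroxy vitamin D3.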

[16] = qHTS assay to identify small molecule antagonists of the estrogen related receptor (ERR) signaling pathway - cell viability counter screen (AID 1224818);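 note: series mostly up to about 46 µM; viability measured after 17.5 h of compound exposure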
Summary of the method: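 ERR reporter cells plated 6 h at 37 C/5% CO2, then compounds in DMSO pin-transferred and incubated 17.5 h at 37 C. Viability read as CellTiter-Fluor fluorescence after 30 min at 37 C.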

[17] = qHTS assay to identify small molecule antagonists of the estrogen related receptor (ERR) signaling pathway (AID 1224819)
Summary of the method: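 ERR reporter cells were plated at 2,000 cells/well and left 6 h at 37 C/5% CO2 before pin-tool transfer of compounds in DMSO. After 18 h at 37 C, One-Glo was added and luminescence was read 30 min later at room temperature.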

[18] = qHTS assay to identify small molecule agonists of the estrogen related receptor (ERR) signaling pathway (AID 1224820)
Summary of the method: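 Quantitative HTS of the LOPAC library used NTP ERR reporter cells treated 18 h at 37 C. Signal is luminescence after One-Glo addition and a 30 min room-temperature incubation.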

[19] = tested on: estrogen-related receptor alpha (ERRalpha) with PGC-1alpha coactivator, human; test: qHTS assay to identify small molecule antagonists of the estrogen related receptor signaling pathway with the pleiotropic PPARgamma coactivator (PGC) (AID 1224821; calls by dose curve)
Summary of the method: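 Quantitative HTS for antagonism: PGC/ERR cells received compounds after 6 h attachment and were incubated 18 h at 37 C, with luminescence (One-Glo) as the endpoint.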

[20] = qHTS assay to identify small molecule antagonists of the estrogen related receptor signaling pathway with the pleiotropic PPARgamma coactivator (PGC) cell viability counter screen (AID 1224822; note: series mostly up to about 46 µM)
Summary of the method: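 PGC/ERR cells were seeded at 2,000 cells/well, rested 6 h at 37 C/5% CO2, then given compounds in DMSO by pin tool and incubated 17.5 h at 37 C. Viability came from CellTiter-Fluor fluorescence after 30 min.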

Measured: Potency

CCCCOC(C)=O
not listed: [15] | [16] | [17] | [18] | [19] | [20]
inactive: all other assays above

CC[C@@H](CO)NC(=O)[C@@H]1C=C2c3cccc4[nH]cc(c34)C[C@H]2N(C)C1
inactive: all assays above

ClCC1CO1 (centres undefined)
not listed: [16] | [17] | [18] | [19] | [20]
inactive: all other assays above

CC(C)(N)Cc1ccc(Cl)cc1
not listed: [16] | [17] | [18] | [19] | [20]
inactive: all other assays above

O=C(O)c1c(Cl)ccc2cc(Cl)cnc12
not listed: [16] | [17] | [18] | [19] | [20]
inactive: all other assays above

CN=CNc1ccc(C)cc1C
not listed: [16] | [17] | [18] | [19] | [20]
inactive: all other assays above

CC(Cc1ccccc1)NCCCCl (centres undefined)
not listed: [16] | [17] | [18] | [19] | [20]
inactive: all other assays above

Clc1ccc(C(Cl)(Cl)Cl)cn1
not listed: [16] | [17] | [18] | [19] | [20]
inactive: all other assays above

CCCCCCCCBr
not listed: [16] | [17] | [18] | [19] | [20]
inactive: all other assays above

O=C(NC(O)C(Cl)(Cl)Cl)NC(O)C(Cl)(Cl)Cl (centres undefined)
not listed: [16] | [17] | [18] | [19] | [20]
inactive: all other assays above

C=C1C[C@@H]2[C@H](CC[C@]3(C)C(=O)CC[C@@H]23)[C@@]2(C)C=CC(=O)C=C12
not listed: [16] | [17] | [18] | [19] | [20]
inactive: all other assays above

COc1ccccc1OC
not listed: [16] | [17] | [18] | [19] | [20]
inactive: all other assays above

ClCCCCCCCl
not listed: [16] | [17] | [18] | [19] | [20]
inactive: all other assays above

CC(=NC#N)N(C)Cc1ccc(Cl)nc1
not listed: [16] | [17] | [18] | [19] | [20]
inactive: all other assays above

CCC1(c2cccc(O)c2)CCCCN(C)C1 (centres undefined)
not listed: [16] | [17] | [18] | [19] | [20]
inactive: all other assays above

NC(=O)OCCCc1ccccc1
not listed: [16] | [17] | [18] | [19] | [20]
inactive: all other assays above

CCNc1nc(Cl)nc(NC(C)(C)C)n1
not listed: [16] | [17] | [18] | [19] | [20]
inactive: all other assays above

O=C/C=C/c1ccco1
not listed: [16] | [17] | [18] | [19] | [20]
inactive: all other assays above
